Measured values reported in PubChem BioAssay (EPA / NIEHS).
Values joined by “and” are separate entries in the source; they are usually repeats but may differ in a detail not shown here. Equal entries are not always repeated. Records with an inconclusive call do not appear. Where a structure was tested more than once in an assay, its records may differ in their call. Active and inactive are the calls of the source. Rule for the calls: active = hit-call score of the fitted dose curve at least 0.9, where 1 is the maximum; inconclusive = response in the unintended direction; inactive = score below 0.9.

How the values were obtained:
[1] = test system: turtle Androgen Receptor (AR), gene 101947425; experiment: ATG_trAR_XSP2: Attagene TRANS-FACTORIAL Multi-Species (XSP2) HepG2 Assay for turtle Androgen Receptor (AR) (AID 2283815);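 for AC50: reporter mRNA from a Gal4 chimera of turtle AR measured by RT-PCR; potency for gain of reporter signal meaning activation above DMSO baseline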
Summary of the method: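 Reporter transcripts were quantified via RT-PCR and capillary electrophoresis and fitted upward against DMSO. Transiently transfected human HepG2 cells carrying NR-Gal4 chimeras were exposed 24 h, with 3 nM 6-alpha-fluorotestosterone plus 1.5 nM norgestrel added.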

[2] = target: zebrafish Estrogen Receptor (ER1), esr1 (gene 259252) (UniProt P57717); experiment: ATG_zfER1_XSP2: Attagene TRANS-FACTORIAL Multi-Species (XSP2) HepG2 Assay for zebrafish Estrogen Receptor (ER1) (AID 2283816)
Summary of the method: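 After 24 h compound exposure, RNA from transfected HepG2 cells was reverse-transcribed and reporter transcripts resolved by capillary electrophoresis. The TRANS format reads exogenous zebrafish ER1-Gal4 chimera activity on GAL4-UAS elements; gain of signal against DMSO.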

[3] = target: chicken Estrogen Receptor (ERa), ESR1 (gene 396099) (UniProt P06212); experiment: ATG_chERa_XSP2: Attagene TRANS-FACTORIAL Multi-Species (XSP2) HepG2 Assay for chicken Estrogen Receptor (ERa) (AID 2283817);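 note: actives raise reporter signal above DMSO so AC50 reflects ER activation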
Summary of the method: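 Reporter mRNA induction read by RT-PCR, fluorescent labelling and capillary electrophoresis after 24 h exposure; positive-direction fit against DMSO baseline. HepG2 cells transfected with multiplexed GAL4-UAS units including chicken ERa chimera; medium contained 3 nM 6-alpha-fluorotestosterone plus 1.5 nM norgestrel.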

[4] = test system: zebrafish Estrogen Receptor (ER2a), gene 317734; experiment: ATG_zfER2a_XSP2: Attagene TRANS-FACTORIAL Multi-Species (XSP2) HepG2 Assay for zebrafish Estrogen Receptor (ER2a) (AID 2283818);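 note: hits raise reporter mRNA so AC50 reflects activation of zebrafish ER2a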
Summary of the method: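 Multiplexed trans-reporter readout: RT-PCR then capillary electrophoresis of reporter transcripts after 24 h compound treatment. Human HepG2 carries transfected zebrafish ER2a-Gal4 chimera; 3 nM 6-alpha-fluorotestosterone plus 1.5 nM norgestrel present. Induction scored against DMSO.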

[5] = test system: chicken Androgen Receptor (AR), gene 422165; experiment: ATG_chAR_XSP2: Attagene TRANS-FACTORIAL Multi-Species (XSP2) HepG2 Assay for chicken Androgen Receptor (AR) (AID 2283819);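 note: hits raise reporter mRNA above DMSO so potency is for activation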
Protocol: ATG_XSP2_multi-species_TRANS is a cell-based, multiplexed assay created by modifying the existing Attagene TRANS-FACTORIAL system to include a panel of nuclear receptors from some or all the following species: human (Homo sapiens), mouse (Mus musculus), frog (Xenopus laevis), zebrafish (Danio rerio), chicken (Gallus gallus), and turtle (Chrysemys picta). The ECOTOX-FACTORIAL format uses HepG2, a human liver cell line, with measurements taken at 24 hours after chemical dosing in a 24-well plate. Xsp2 included 3 nM 6-alpha-fluorotestosterone and 1.5 nM norgestrel to stimulate the androgen receptor.ATG_chAR_XSP2 is one of 29 assay components measured or calculated from the ATG_XSP2_multi-species_TRANS assay. It is designed to make measurements of mRNA induction, a form of inducible reporter, as detected with fluorescence intensity signals by Reverse transcription polymerase chain reaction (RT-PCR) and Capillary electrophoresis technology.The assay endpoint ATG_chAR_XSP2 was analyzed in the positive analysis fitting direction relative to DMSO as the negative control and baseline of activity. Using a type of inducible reporter, measures of mRNA for gain-of-signal activity can be used to understand the reporter gene at the transcription factor-level as they relate to the gene AR. Furthermore, this assay endpoint can be referred to as a primary readout, because this assay has produced multiple assay endpoints where this one serves a reporter gene function. To generalize the intended target to other relatable targets, this assay endpoint is annotated to the nuclear receptor intended target family, where the subfamily is steroidal.
Human liver HepG2 cells are transiently transfected with multiple reporter transcription units (MRTUs) in 6-well plates using FuGene 6 reagent (Roche; 3 ml FuGene/1 mg DNA). The MRTU constructs are regulated by a cis-regulating element (promoter). […] A major difference between the CIS and TRANS system is that in CIS activities of endogenous TFs are measured, whereas the TRANS assay evaluates changes in activities of exogenous, chimeric NR-Gal4 proteins. […] At the end of 24 hour incubation, total RNA was isolated using TriZol reagent (Invitrogen). The isolated RNA is then reverse-transcribed using oligo(dT) primer and Mo-MLV reverse transcriptase (Invitrogen) with DNAse I (Ambion) treatment for 30 min. […] The fragments were purified using Qiaquick PCR columns (Qiagen), analyzed on an ABI 3130xL genetic analyzer (Applied Biosystems) with peak positions identified by using a set of X-rhodamine (ROX)-labeled MapMarker1000 molecular weight standards (BioVentures). […]

[6] = test system: frog Estrogen Receptor (ER), gene 398734; experiment: ATG_frER1_XSP2: Attagene TRANS-FACTORIAL Multi-Species (XSP2) HepG2 Assay for frog Estrogen Receptor (ER) (AID 2283821);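 note: hits raise reporter mRNA above DMSO baseline so potency means agonist or activator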
Summary of the method: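 HepG2 cells transiently transfected with multiplexed GAL4-UAS reporter units expressing chimeric NR-Gal4 proteins (TRANS format) were dosed for 24 h. Reporter mRNA was quantified by RT-PCR, FAM primer extension, HpaI digestion and capillary electrophoresis; gain of signal relative to DMSO.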

[7] = test system: zebrafish Estrogen Receptor (ER2b), gene 317733; experiment: ATG_zfER2b_XSP2: Attagene TRANS-FACTORIAL Multi-Species (XSP2) HepG2 Assay for zebrafish Estrogen Receptor (ER2b) (AID 2283823);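 note: fitted upward as reporter gain over DMSO so potency reflects activation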
Summary of the method: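 HepG2 human liver cells transiently transfected with multiplexed GAL4-UAS reporter units expressing chimeric NR-Gal4 proteins; compounds dosed for 24 h. Reporter mRNA quantified by RT-PCR, 6-FAM labelling and capillary electrophoresis; gain-of-signal fitted against DMSO baseline.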

[8] = target: GAL4 Transcription Factor (Internal Marker), GAL4 (gene 855828) (UniProt P04386); experiment: ATG_GAL4_XSP2: Attagene TRANS-FACTORIAL Multi-Species (XSP2) HepG2 Assay for GAL4 Transcription Factor (Internal Marker) (AID 2283814);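 note: GAL4 reporter mRNA background control in MRTU transfected cells not a receptor target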
Summary of the method: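 Background-control readout: gain-of-signal fitted against DMSO. After 24 h exposure of transfected HepG2 (MRTU, GAL4-UAS reporters; 3 nM 6-alpha-fluorotestosterone, 1.5 nM norgestrel present), transcripts quantified by RT-PCR and capillary electrophoresis fluorescence.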

[9] = ATG_M_19_XSP2: Attagene TRANS-FACTORIAL Multi-Species (XSP2) HepG2 Assay for M32 Transcription Factor (Internal Marker) (AID 2283822)
Summary of the method: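 Internal background marker in a multi-species nuclear receptor TRANS panel: transfected HepG2 cells exposed 24 h, with 3 nM 6-alpha-fluorotestosterone and 1.5 nM norgestrel present. Readout is RT-PCR of reporter transcripts resolved by capillary electrophoresis, gain-of-signal versus DMSO.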

[10] = target: Estrogen receptor beta (Homo sapiens) (UniProt Q92731); experiment: ATG_hERb_XSP2: Attagene TRANS-FACTORIAL Multi-Species (XSP2) HepG2 Assay for human Estrogen Receptor (ERb) (AID 2283813);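 note: actives raise reporter mRNA above DMSO so AC50 reflects agonist induction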
Summary of the method: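 Transient TRANS reporter system in HepG2: after 24 h of chemical, RNA is reverse-transcribed, reporter cDNA amplified, FAM-labelled and sized by capillary electrophoresis. Induction of the human ERb-Gal4 reporter is measured relative to DMSO.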

Measured: AC50

GAL4 Transcription Factor (Internal Marker), GAL4 (gene 855828), sequence (P04386 whole entry, looked up, the tested form may be a part): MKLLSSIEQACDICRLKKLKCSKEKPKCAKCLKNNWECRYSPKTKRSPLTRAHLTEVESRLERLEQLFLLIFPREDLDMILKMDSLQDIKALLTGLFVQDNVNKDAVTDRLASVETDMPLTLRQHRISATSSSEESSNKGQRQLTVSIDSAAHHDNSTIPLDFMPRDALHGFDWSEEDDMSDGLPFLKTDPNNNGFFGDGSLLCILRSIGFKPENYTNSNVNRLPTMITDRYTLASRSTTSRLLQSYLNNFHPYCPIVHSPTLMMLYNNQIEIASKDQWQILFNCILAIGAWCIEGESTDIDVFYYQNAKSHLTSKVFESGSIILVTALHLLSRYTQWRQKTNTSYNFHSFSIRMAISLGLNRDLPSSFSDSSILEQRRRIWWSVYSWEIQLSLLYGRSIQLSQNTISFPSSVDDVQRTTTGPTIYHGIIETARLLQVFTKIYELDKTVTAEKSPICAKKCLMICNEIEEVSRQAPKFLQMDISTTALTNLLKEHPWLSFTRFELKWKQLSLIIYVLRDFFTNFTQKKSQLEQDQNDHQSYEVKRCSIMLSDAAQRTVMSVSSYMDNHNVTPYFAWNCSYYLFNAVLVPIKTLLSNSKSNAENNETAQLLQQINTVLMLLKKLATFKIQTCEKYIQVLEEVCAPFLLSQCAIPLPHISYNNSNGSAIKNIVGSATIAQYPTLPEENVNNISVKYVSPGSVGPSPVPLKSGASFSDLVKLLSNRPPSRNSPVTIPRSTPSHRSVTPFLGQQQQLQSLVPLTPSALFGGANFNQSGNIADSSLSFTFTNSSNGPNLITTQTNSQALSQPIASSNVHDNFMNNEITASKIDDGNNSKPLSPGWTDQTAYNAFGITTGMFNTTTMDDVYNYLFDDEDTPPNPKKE
Estrogen receptor beta (Homo sapiens), sequence (Q92731 whole entry, looked up, the tested form may be a part): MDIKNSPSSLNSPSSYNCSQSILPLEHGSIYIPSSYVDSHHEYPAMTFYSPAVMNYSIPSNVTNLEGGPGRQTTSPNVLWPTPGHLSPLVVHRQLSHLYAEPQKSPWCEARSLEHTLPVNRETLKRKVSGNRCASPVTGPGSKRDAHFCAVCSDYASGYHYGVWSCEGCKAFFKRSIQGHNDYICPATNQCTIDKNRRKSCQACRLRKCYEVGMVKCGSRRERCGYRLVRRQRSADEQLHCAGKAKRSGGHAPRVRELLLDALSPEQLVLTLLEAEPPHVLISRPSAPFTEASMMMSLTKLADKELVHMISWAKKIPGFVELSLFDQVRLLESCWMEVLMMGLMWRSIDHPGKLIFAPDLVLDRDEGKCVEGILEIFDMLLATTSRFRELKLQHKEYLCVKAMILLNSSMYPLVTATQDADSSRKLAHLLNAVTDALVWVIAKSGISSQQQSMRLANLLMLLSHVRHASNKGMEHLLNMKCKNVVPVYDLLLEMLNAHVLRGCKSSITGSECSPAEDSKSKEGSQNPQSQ
zebrafish Estrogen Receptor (ER1), esr1 (gene 259252), sequence (P57717 whole entry, looked up, the tested form may be a part): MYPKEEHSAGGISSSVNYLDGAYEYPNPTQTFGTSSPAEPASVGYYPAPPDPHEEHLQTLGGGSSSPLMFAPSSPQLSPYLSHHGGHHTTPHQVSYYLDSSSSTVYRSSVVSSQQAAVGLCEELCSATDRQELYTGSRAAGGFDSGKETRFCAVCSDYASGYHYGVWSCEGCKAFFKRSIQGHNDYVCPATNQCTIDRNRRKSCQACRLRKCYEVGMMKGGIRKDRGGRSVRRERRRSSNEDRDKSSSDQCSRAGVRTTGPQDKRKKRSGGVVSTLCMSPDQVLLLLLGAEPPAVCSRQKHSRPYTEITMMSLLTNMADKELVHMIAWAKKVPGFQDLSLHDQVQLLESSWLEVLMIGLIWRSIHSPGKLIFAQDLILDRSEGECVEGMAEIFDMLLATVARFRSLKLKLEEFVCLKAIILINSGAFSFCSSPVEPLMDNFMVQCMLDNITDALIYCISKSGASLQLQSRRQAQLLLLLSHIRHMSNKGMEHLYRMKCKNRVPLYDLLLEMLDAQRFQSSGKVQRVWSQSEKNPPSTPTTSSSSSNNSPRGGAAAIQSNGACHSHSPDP
chicken Estrogen Receptor (ERa), ESR1 (gene 396099), sequence (P06212 whole entry, looked up, the tested form may be a part): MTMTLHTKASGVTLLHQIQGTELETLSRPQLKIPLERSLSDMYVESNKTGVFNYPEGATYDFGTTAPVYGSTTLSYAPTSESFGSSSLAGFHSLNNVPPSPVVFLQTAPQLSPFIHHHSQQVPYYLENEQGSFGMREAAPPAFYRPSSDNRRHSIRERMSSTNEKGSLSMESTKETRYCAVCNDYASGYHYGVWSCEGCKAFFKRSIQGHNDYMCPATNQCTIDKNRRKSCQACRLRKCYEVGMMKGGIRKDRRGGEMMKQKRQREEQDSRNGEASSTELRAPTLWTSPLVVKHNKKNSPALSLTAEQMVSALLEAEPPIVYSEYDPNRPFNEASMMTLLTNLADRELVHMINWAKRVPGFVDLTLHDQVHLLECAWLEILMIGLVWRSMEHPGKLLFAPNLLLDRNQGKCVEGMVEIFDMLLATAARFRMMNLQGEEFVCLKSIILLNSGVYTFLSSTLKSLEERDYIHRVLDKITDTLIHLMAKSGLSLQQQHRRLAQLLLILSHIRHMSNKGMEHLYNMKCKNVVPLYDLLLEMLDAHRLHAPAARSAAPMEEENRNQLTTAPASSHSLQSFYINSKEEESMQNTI

O=c1c(O)c(-c2ccc(O)cc2)oc2cc(O)cc(O)c12
active: [1] 3.01 µM and 1.32 µM | [2] 1.68 µM and 954 nM | [3] 3 µM and 1.53 µM | [4] 1.61 µM and 981 nM | [5] 3.26 µM and 1.35 µM | [6] 2.48 µM and 1.49 µM | [7] 2.83 µM and 1.85 µM

CCCCC(CC)COC(=O)c1ccc(O)cc1 (stereo not given)
inactive: [8] | [9]
active: [1] 53.2 µM | [2] 52.2 µM | [3] 6.15 µM | [4] 33.4 µM | [5] 51.9 µM | [6] 49.9 µM | [7] 16.3 µM

BrCc1cccc(Oc2ccccc2)c1
inactive: [2]
active: [10] 21.3 µM and 7.91 µM | [2] 100 µM | [3] 27.5 µM and 21.5 µM | [4] 19.2 µM and 11.9 µM | [6] 7.78 µM and 26.9 µM | [7] 34.9 µM and 12.4 µM

Oc1ccc2cc(SSc3ccc4cc(O)ccc4c3)ccc2c1
active: [2] 2.96 µM | [3] 2.29 µM and 634 nM | [4] 0.822 µM | [5] 40.7 µM | [7] 2.56 µM and 2.52 µM
inactive: [1] | [2] | [5] | [6]

Clc1ccc(C(c2ccccc2Cl)C(Cl)Cl)cc1 (stereo not given)
active: [10] 3.01 µM and 5.58 µM | [2] 4.61 µM and 12.7 µM | [3] 3.1 µM and 7.58 µM | [4] 2.3 µM and 2.61 µM | [6] 2.74 µM and 4.46 µM | [7] 2.37 µM and 1.97 µM

OCc1cccc(Oc2ccccc2)c1
inactive: [8] | [2]
active: [10] 26.9 µM and 8.78 µM | [2] 37.7 µM | [3] 16 µM and 6.22 µM | [4] 23.5 µM and 14.7 µM | [6] 27 µM and 27.1 µM | [7] 46.5 µM and 12.4 µM

Cc1cc(=O)oc2cc(N(C)C)ccc12
inactive: [10] | [8] | [2] | [3] | [4]
active: [3] 31.4 µM | [4] 100 µM | [6] 19.2 µM and 27.6 µM | [7] 77.1 µM and 100 µM
